{"source": "PubChem BioAssay AID1851", "about": "(National Center for Advancing Translational Sciences (NCATS), 2009)", "note": "Among all 16,000 compounds or so, about 5,700 (36%) were called active. Another 24% or so got no clear call; they are omitted. Calls come from the whole dose curve; as a rule, active = well fitted curve in the direction sought with a large enough effect; inconclusive = small, poorly fitted or top-dose-only effect, or effect the other way; inactive = no such curve, though single readings can be large or run the other way. Some of the results follow. % is set by controls: 0 for no effect and ±100 for the full control effect."}
{"target": "Cytochrome P450 1A2 (Homo sapiens) (UniProt P05177)", "sequence (P05177 whole entry, looked up)": "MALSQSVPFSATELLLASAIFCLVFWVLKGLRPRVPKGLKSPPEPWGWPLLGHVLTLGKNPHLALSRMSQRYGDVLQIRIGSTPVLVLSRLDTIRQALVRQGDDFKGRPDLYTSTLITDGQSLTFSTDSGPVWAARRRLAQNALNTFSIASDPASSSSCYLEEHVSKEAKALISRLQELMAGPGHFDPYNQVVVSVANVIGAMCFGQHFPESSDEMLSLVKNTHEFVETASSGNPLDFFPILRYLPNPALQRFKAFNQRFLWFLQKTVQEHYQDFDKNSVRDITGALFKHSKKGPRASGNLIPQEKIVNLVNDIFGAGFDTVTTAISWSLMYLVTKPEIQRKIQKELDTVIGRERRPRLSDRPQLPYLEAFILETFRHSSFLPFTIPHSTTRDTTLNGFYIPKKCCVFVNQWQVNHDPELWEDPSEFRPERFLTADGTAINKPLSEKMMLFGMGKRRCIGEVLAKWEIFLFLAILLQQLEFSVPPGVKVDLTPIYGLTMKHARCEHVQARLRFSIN", "experiment": "Cytochrome panel assay with activity outcomes", "conditions": "recombinant CYP, pro-luciferin dealkylation, luminescence, p450-cyp1a2; series mostly up to 57.1 µM; activity, negative = inhibition: at the top concentration"}
{"smiles": "Cc1c(NC(=O)NC(C)N2C(=O)C3C4C=CC(C4)C3C2=O)c(=O)n(-c2ccccc2)n1C", "note": "(stereo not given)", "activity, negative = inhibition": "-7.99% (inactive)"}
{"smiles": "C=CCSC[C@@H]1Nc2cc(Cl)c(S(N)(=O)=O)cc2S(=O)(=O)N1", "activity, negative = inhibition": "-13.5% [at 25.6 µM] (inactive)"}
{"smiles": "CC(C)NC(=O)N1CC2(CCN(C(=O)c3ccco3)CC2)C1", "activity, negative = inhibition": "-10.4% (inactive)"}
{"smiles": "CCCC(=O)Nc1nnc(CCN2CCCCC2)s1", "activity, negative = inhibition": "-3.37% (inactive)"}
{"smiles": "CCN(CC)C(=O)N1CCN(C)CC1", "activity, negative = inhibition": "-5.59% [at 25.6 µM] (inactive)"}
{"smiles": "COC(=O)N1CCC2(CC1)CCN(c1ncccn1)CC2", "activity, negative = inhibition": "6.95% (inactive)"}
{"smiles": "CC(=O)N1CCC2(CCCN(Cc3nccs3)C2)CC1", "activity, negative = inhibition": "-12.1% (inactive)"}
{"smiles": "CC(C)(C)OC(=O)COc1cc(OCC(=O)OC(C)(C)C)c2c(=O)cc(-c3ccccc3)oc2c1", "activity, negative = inhibition": "-27.5% (inactive)"}
{"smiles": "Cc1cccc(CNc2ncncc2-c2cccc(NS(C)(=O)=O)c2)c1", "AC50": "12.6 µM (active)"}
{"smiles": "N=C(N)SCc1cccc(-c2nc3ccccc3c(=O)o2)c1", "activity, negative = inhibition": "-10.3% [at 2.29 µM] (inactive)"}
{"smiles": "Cc1c(O)c(=O)n(-c2ccccc2)n1C", "activity, negative = inhibition": "-12.4% [at 25.6 µM] (inactive)"}
{"smiles": "CO[C@@]12C[C@@H](COC(=O)c3cncc(Br)c3)CN(C)[C@H]1Cc1cn(C)c3cccc2c13", "AC50": "5.01 µM (active)"}
{"smiles": "CCN(/C=N/c1sc2c(c1C#N)CCCCC2)CC", "AC50": "2.51 µM (active)"}
{"smiles": "O=C(CSc1nnc2sc3ccccc3n12)NCc1ccco1", "AC50": "10 µM (active)"}
{"smiles": "COc1ccc(NC(=O)N2CCC3(CC2)CCN(C(=O)c2cccc(F)c2)CC3)cc1", "activity, negative = inhibition": "-14.4% (inactive)"}
{"smiles": "COc1ccc(C(=O)Nc2ccc(C(=O)OCC(=O)c3ccccc3)cc2)cc1", "activity, negative = inhibition": "-1.73% (inactive)"}
{"smiles": "COc1ccccc1-c1nc(N(C)C)c2ccccc2n1", "AC50": "0.398 µM (active)"}
{"smiles": "NNC(=O)c1nn(-c2ccc(Cl)cc2)ccc1=O", "AC50": "15.8 µM (active)"}
{"smiles": "COc1ccc([C@H](O)c2ccccn2)cc1", "activity, negative = inhibition": "-16% [at 11.4 µM] (inactive)"}
{"smiles": "CCCC[C@@H]1C[C@H]1C(NC(=O)c1cccs1)c1ccc(C(F)(F)F)cc1", "note": "(stereo not given in full)", "AC50": "2 µM (active)"}
{"smiles": "N[C@@](CCc1ccccc1)(C(=O)O)c1ccccc1", "activity, negative = inhibition": "-9.59% [at 11.4 µM] (inactive)"}
{"smiles": "C[C@@H](c1ccccc1)N1C(=O)[C@H]2[C@H]3[C@H](O)[C@H](O)C/C(=N/OC[C@@H](O)COCc4ccco4)[C@H]3CC[C@@H]2C1=O", "activity, negative = inhibition": "-3.98% [at 11.4 µM] (inactive)"}
{"smiles": "COc1ccccc1/C=N/NC(=O)CC(=O)Nc1ccc(Cl)c(Cl)c1", "AC50": "1.78 µM (active)"}
{"smiles": "COc1cc(OC)cc(C(=O)NC(=S)Nc2ccc(Cl)c(C(=O)O)c2)c1", "activity, negative = inhibition": "-4.61% (inactive)"}
{"smiles": "COCC(=O)N1CCC2(CCCN(C(=O)Nc3cccc(F)c3)C2)CC1", "activity, negative = inhibition": "-18% (inactive)"}
{"smiles": "N[C@@](CC(=O)O)(Cc1ccccc1)C(=O)O", "activity, negative = inhibition": "-13.4% [at 2.29 µM] (inactive)"}
{"smiles": "Cn1ncc([N+](=O)[O-])c1C(=O)N1CCOCC1", "activity, negative = inhibition": "10.7% (inactive)"}
{"smiles": "CCOC(=O)CC(=O)CSc1nc(-c2cccnc2)cc(C)c1C#N", "AC50": "10 µM (active)"}
{"smiles": "O=C(c1csnn1)N1CCC2(CCCN(c3ccc(-c4ccccc4)cc3)C2)CC1", "activity, negative = inhibition": "-2.91% (inactive)"}
{"smiles": "NC(=O)c1nn(-c2ccccc2)c(=O)cc1O", "activity, negative = inhibition": "1.04% (inactive)"}
{"smiles": "Cc1cc(C)c2c(N=NN(C)C)[nH]nc2n1", "AC50": "2.24 µM (active)"}
{"smiles": "O=c1c(-c2ccc(F)cc2)nc2cnc(Oc3cccc(Cl)c3)nc2n1C1CC1", "AC50": "0.316 µM (active)"}
{"smiles": "CNc1nc(C)cc(C)c1S(=O)(=O)c1ccc(C)cc1", "activity, negative = inhibition": "-25.7% (inactive)"}
{"smiles": "O=C(c1ccc(N2CCCCC2)c([N+](=O)[O-])c1)N(Cc1ccccc1)c1ccccn1", "AC50": "14.1 µM (active)"}
{"smiles": "Cc1c(CCO)c(=O)n(-c2ccccc2)n1S(=O)(=O)c1c(Cl)cc(Cl)cc1Cl", "AC50": "12.6 µM (active)"}
{"smiles": "COC(=O)CCC(=O)Nc1cccc(C(=O)Nc2cccc(Cl)c2)c1", "AC50": "4.47 µM (active)"}
{"smiles": "CN1CCN(NC(=O)c2ccccc2F)CC1", "activity, negative = inhibition": "11.1% (inactive)"}
{"smiles": "CC(C)Sc1cc(N2CCCC2)nc(-c2ccc(F)cc2)n1", "AC50": "0.631 µM (active)"}
{"smiles": "Cc1ccc(/C=N/NC(=O)C2CCN(Cc3ccc(F)cc3Cl)CC2)o1", "activity, negative = inhibition": "-26% (inactive)"}
{"smiles": "Cc1cccc(NC(=O)CSc2nc3ccccc3c3nc(CCc4c(C)n[nH]c4C)nn23)c1", "activity, negative = inhibition": "-12.8% (inactive)"}
{"smiles": "Clc1ccccc1CNCC1CCC(CNCc2ccccc2Cl)CC1", "note": "(stereo not given)", "activity, negative = inhibition": "-6.82% (inactive)"}
{"smiles": "O=C(c1ccco1)N1CCC[C@@]2(CCN(c3cccc(-c4ccccc4)c3)C2)C1", "AC50": "15.8 µM (active)"}
{"smiles": "O=C(O)CN1CCN(Cc2ccccc2)C1=O", "activity, negative = inhibition": "-26.6% (inactive)"}
{"smiles": "CC(=O)N1CCc2cc(Br)cc(S(=O)(=O)N3CCN(C(=O)c4ccco4)CC3)c21", "activity, negative = inhibition": "0.342% (inactive)"}
{"smiles": "COc1ccccc1CNc1ncnc2ccc(-c3cccnc3)cc12", "AC50": "0.316 µM (active)"}
